Compounds with a hit are over-represented: about 3.5% of the library has one in this group of screens.
mHTT-CaM PPI inh: mutant huntingtin-calmodulin interaction inhibitors – biochemical, AlphaScreen, primary screen; AlphaScreen His-mHTT/GST-CaM binding, luminescence; hit rate 3.6% among 190,000; AID 1671202, 2021; inhibition, % at 15 µM; P42858;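 note: 0% = both proteins with DMSO and 100% = one protein alone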
Pf apPOL inh: Pf-apPOL inhibitors, biochemical, fluorescence. inhibition, % at 10 µM. Plasmodium falciparum apicoplast DNA polymerase (apPOL). hit rate 0.25% among 210,000. AID 1794808, 2022. Recombinant Pf-apPOL, molecular beacon fluorescence, 1.5 h
Numbers without * were called inactive; . = no result shown; ! = a repeat was not active. Cut-off read from the data, not from the text of the source: active = inhibition above about 50%; inactive = the rest.

SMILES	mHTT-CaM PPI inh	Pf apPOL inh
CC1=NN(c2cccc(Cl)c2)C(=O)/C1=C/c1ccc2c(c1)OCO2	3	5
CCc1nc(-c2ccc(-c3noc(COc4ccc(F)cc4)n3)cc2)cs1	-10	-1
O=C(NC(Nc1cccc2cccnc12)C(Cl)(Cl)Cl)c1ccc(Br)cc1 (centres undefined)	3	-10
O=C(NCc1ccc(F)c(Cl)c1)C1CCN(c2cncnc2N2CCCC2)CC1	90*	2
CC(=O)c1ccc(NC(=O)c2cc3ccccc3o2)cc1	0	-1
COc1ccc(-c2noc(CCC(=O)NCCc3ccc(OC)c(OC)c3)n2)cc1	10	-1
O=C(Cc1ccc(F)cc1)NCC1CCN(Cc2cccs2)CC1	-5	-7
CCOCCCNC(=O)c1cc2n(n1)CCCN(Cc1ccc(F)cc1)C2=O	-7	0
Cc1ccc(C(=O)N2CCC(c3nc(C(=O)N(C)C)c(C)o3)CC2)cc1C	2	0
Cc1nn(S(=O)(=O)c2ccccc2[N+](=O)[O-])c(C)c1Sc1ccccc1	0	-9
O=C1C(=CC=CC2=C(O)c3ccccc3S2(=O)=O)S(=O)(=O)c2ccccc21	57*	.
O=C(c1cc2ccccc2[nH]1)N1CCCn2nc(-c3cccnc3)cc2C1	34	-5
COc1ccccc1N/C(C)=C/C(=O)c1ccccc1	22	-4
CCc1cc(C2CCCN2C(=O)c2cc(C(F)(F)F)nn2C)on1 (centres undefined)	-6	5
CCn1c(/C=C/c2cccnc2)nc2ccccc2c1=O	100*	-2
Cc1ccc(NC(=O)O[C@@H]2C[C@H]3C[C@@H]2[C@H]2CCCCN2C3)cc1C	24	-3
Cn1c2c(c3ccccc31)CN(C(=O)c1cccs1)CC2	100*	13
O=C1C=CC(=O)C(c2cc(C(F)(F)F)ccc2Cl)=C1	60*	-3
CCN(C)C(=O)C(C1CCCC1)N1CCN(C(=O)Nc2cccc(Cl)c2)CC1 (centres undefined)	1	-8
CCC(CC)C(=O)Nc1ccc(C)c(C)c1	-5	7
CC(=O)N1c2ccccc2CCc2ccc([N+](=O)[O-])cc21	0	-7
Cc1nc2c(NS(=O)(=O)c3ccc(F)cc3)cccn2n1	-6	-7
CC(=O)c1cc(C#N)c(SCCCCSc2nc(C)c(C(C)=O)cc2C#N)nc1C	0	1
CCOc1cc(C2Nc3cc(C)c(C)cc3NC3=C2C(=O)CC(C)(C)C3)cc(Cl)c1O (centres undefined)	53*	-6
CC(C)(C)c1cc(CCCC#N)cc(C(C)(C)C)c1O	-27	-4
SMILES	mHTT-CaM PPI inh	Pf apPOL inh
COc1cccc(/C=C2/SC(=Nc3ccccc3Cl)NC2=O)c1	52*	-55
CC1CN(S(=O)(=O)c2ccc(C(=O)Nc3nnc(-c4ccno4)o3)cc2)CC(C)O1 (centres undefined)	42	19
O=C(Nc1c2c(nn1-c1ccc([N+](=O)[O-])cc1)CSC2)c1ccc(F)cc1	34	58*
Cc1ccccc1CNC(=O)C1(C)CCCN(S(=O)(=O)c2cccc(Cl)c2C)C1 (centres undefined)	61*	-3
O=C1OC(c2ccc(Cl)cc2Cl)=N/C1=C\c1ccccc1[N+](=O)[O-]	-3	-1
O=C1CC(NCCC2=CCCCC2)C(=O)N1c1ccccc1 (centres undefined)	1	-3
CCc1noc(-c2cccnc2N2CCCN(C(=O)c3cccc(N(C)C)c3)CC2)n1	5	-11
COc1ccccc1C=C1Oc2c(ccc3c2CN(Cc2cc(OC)c(OC)c(OC)c2)CO3)C1=O	55*	-18
COc1ccc(OC)c(Nc2ncc3c(n2)CCN(Cc2ccc(OC)cc2OC)C3)c1	91*	-3
CCc1cc(-c2[nH]ncc2-c2cnn(-c3ccccc3)c2)c(O)cc1O	94*	-3
CN1CCCc2cc(C(CNC(=O)C34CC5CC(CC(C5)C3)C4)N3CCCC3)ccc21 (centres undefined)	34	5
O=C(COc1ccccc1)Nc1ccc(-n2nncc2-c2ccccc2)cc1	15	-6
Nc1c(Cl)ccc2c1C(=O)c1ccccc1C2=O	39	-7
CN1c2cc(C(=O)N3CCN(c4cccc(Cl)c4)CC3)ccc2C(=O)N2CCCCC21 (centres undefined)	97*	3
O=[N+]([O-])c1ccc(O)c(/C=C/c2ccc3cccc(O)c3n2)c1	60*	3
CN1CCCN(Cc2ccccc2[N+](=O)[O-])CC1	-11	-6
CCN(CC)CCNC(=O)CSc1nc2nc(C)c(Cc3ccccc3Cl)c(C)n2n1	5	-4
CC(=O)NC(c1ccc(C)cc1)c1cc([N+](=O)[O-])c2cccnc2c1O (centres undefined)	100*	-7
CCc1nnc(-c2ccc(NC(=O)c3c(F)cccc3F)cc2)o1	-13	-2
O=C(Cc1cccc(F)c1)Nc1nnc(C2CC(=O)N(c3ccc(Cl)cc3)C2)o1 (centres undefined)	6	-2
CC(C)CC1C(=O)N(Cc2cn(Cc3ccco3)nn2)CCS(=O)(=O)N1Cc1ccc(-c2ccncc2)cc1 (centres undefined)	33	-5
O=C(Cc1cccs1)Nc1cccn2nc(C3CC3)nc12	35	61*
O=C1C2=C(Nc3ccccc3SC2c2cccs2)c2ccccc21 (centres undefined)	73*	6
COc1cccc(CNc2ccc3c(c2)CCC3)c1	67*	2
C#CC(C)(C)N1CC(C)C(=O)CC1C (centres undefined)	-8	.
SMILES	mHTT-CaM PPI inh	Pf apPOL inh
Cc1nn(-c2ccc(C(=O)NCc3ccco3)cc2)c2c1C(=O)CC(C)(C)C2	2	-1
CCc1ccc(NC(=O)N2CCC3(CC2)Nc2cc(F)ccc2-n2cccc23)cc1	72*	-3
O=C1CCCC2=C1C(c1ccccc1)C1C(=O)c3ccccc3C1=N2 (centres undefined)	37	4
Clc1ccc(CN2CCc3nc(Nc4ccc5c(c4)OCCO5)ncc3C2)cc1	77*	-1
COc1ccc(OC)c(CCNC(=O)CCC(=O)N2CC3CCCN3c3ccccc32)c1 (centres undefined)	53*	-2
O=C(O)c1cncc(-c2ccccc2)c1	.	80*
O=C(N=Nc1c(O)[nH]c2ccc(Br)cc12)c1ccco1	.	80*
O=C(CN1CCN(c2ccccc2)CC1)Nc1ccc(OC(F)(F)Cl)cc1	9	-5
Nc1c(C(=O)O)cc(Br)c2c1C(=O)c1ccccc1C2=O	52*	-8
COc1ccc2oc(=Nc3cccc(F)c3)c(C(=O)NC(C)=O)cc2c1	8	5
Nc1ccc(Cl)cc1-n1nc(-c2ccc(F)cc2)c2ccccc2c1=O	17	5
CC(=NO)c1ccc2c(c1)CCO2	.	2
Cc1cc(C)n(-c2nc(N3CCOCC3)nc(N3CCOCC3)n2)n1	-2	.
O=C(C1CCCC1)N1CCC(c2cnn(-c3ccc(F)cc3)c2)CC1	-15	0
N#C/C(=C\c1cn(Cc2ccc(Cl)cc2)c2ccccc12)c1nn(CCO)c(N)c1C#N	69*	-2
COc1ccc(C(=O)N=C2C=C(C)C(=O)C(C)=C2)cc1	0	4
O=C1C2=C(Nc3ccccc3SC2c2ccc([N+](=O)[O-])cc2)c2ccccc21 (centres undefined)	66*	-7
Cc1cccc(CNC(=O)c2nn(C)c3c2CN(C(=O)C2CCCCC2)CC3)c1	36	-4
